# Measured values from PubChem BioAssay AID777 (Sanford-Burnham Center for Chemical Genomics, 2007).
# Screen size: about 96,000 compounds; about 19,000 (20%) were called active. Not all results are given here. Unmarked numbers belong to inactive results.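 Rule for the calls: active = blocking of liver enzyme CYP2C9 beyond about 50% at 5 µM (limit read from the data); inactive = the rest.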
# Biological target: Cytochrome P450 2C9 (Homo sapiens) (UniProt P11712)
# Test: blockers of cytochrome P450 2C9 activity – biochemical, luminescence, ADME assay, primary screen (AID 777)
# Details: CYP2C9 Supersomes, luciferin-H conversion, at 5 µM, active compounds read high
# Chain of Cytochrome P450 2C9 (Homo sapiens) (P11712 whole entry, looked up): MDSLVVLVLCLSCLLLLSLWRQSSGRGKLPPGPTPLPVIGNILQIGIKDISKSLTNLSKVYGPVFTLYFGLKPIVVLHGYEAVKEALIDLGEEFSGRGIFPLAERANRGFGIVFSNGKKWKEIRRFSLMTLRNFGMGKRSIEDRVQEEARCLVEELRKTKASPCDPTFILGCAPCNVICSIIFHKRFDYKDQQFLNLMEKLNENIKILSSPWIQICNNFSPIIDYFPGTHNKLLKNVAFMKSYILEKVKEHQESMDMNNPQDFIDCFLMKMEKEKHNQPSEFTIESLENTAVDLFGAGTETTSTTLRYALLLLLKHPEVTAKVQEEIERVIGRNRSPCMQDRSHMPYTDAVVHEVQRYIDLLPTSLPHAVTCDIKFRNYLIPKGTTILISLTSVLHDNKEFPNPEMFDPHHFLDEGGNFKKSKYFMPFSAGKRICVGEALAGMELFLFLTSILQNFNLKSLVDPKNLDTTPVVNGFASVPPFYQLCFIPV
row,SMILES,inhibition
1,COc1cccc(C(CC(=O)NCCN2CCOCC2)NS(=O)(=O)c2ccc(C)cc2)c1OC (centres undefined),-7.3%
2,CC(=O)N1CCN(c2cccc(C)c2C)CC1,-8.6%
3,Cc1cc(O)ccc1-c1cnc2ccccc2n1,-7.4%
4,COC(=O)c1ccc(NC(=O)C(C)N2C(=O)c3ccccc3C2=O)cc1 (centres undefined),26.7%
5,NC(=O)c1ncc(C(F)(F)F)cc1Oc1ccc(F)cc1,7.9%
6,CC(C)C1C2=C(CC(C)(C)CC2=O)ON1c1ccccc1 (centres undefined),28.7%
7,Fc1ccc(-c2nnc(CSc3nnc(-c4ccc5c(c4)OCO5)o3)o2)cc1,-13.3%
8,O=S(=O)(c1ccccc1)N(CC(O)CN1CCCCC1)c1ccccc1 (centres undefined),56% (active)
9,O=C(CN1CCSCC1)N/N=C/c1ccc(F)cc1,17.1%
10,Cc1ccc(-c2nc(COC(=O)c3c(C)noc3C)cs2)cc1,28%
11,CCN1CCN(c2c(Cl)cccc2NC(=O)c2ccc(Br)o2)CC1,64.7% (active)
12,O=C(NCCCN1CCN(Cc2ccccc2)CC1)C1CCN(S(=O)(=O)N2CCCC2)CC1,1.8%
13,O=C(CNCCO)NC12CC3CC(CC(C3)C1)C2,-6%
14,Nc1ccc(C(=O)OCC(=O)NC2CCCc3ccccc32)cc1[N+](=O)[O-] (centres undefined),-4.1%
15,Cc1ccc(SCc2cc(=O)[nH]c(N3CCCCC3)n2)cc1,14.9%
16,COc1cc(C(=O)Nc2nccs2)cc(OC)c1OC,42%
17,O=C(CC1Nc2ccccc2NC1=O)Nc1ccccc1 (centres undefined),6.5%
18,O=C(C(c1ccccc1)c1ccccc1)N1CCN(CC(O)COc2ccccc2)CC1 (centres undefined),65.6% (active)
19,COc1ccc(O)c(C=Nc2cc(C)on2)c1,-5.4%
20,CC(C)n1c(SCC(=O)Nc2ccccc2N2CCCCC2)nc2c1c(=O)n(C)c(=O)n2C,87.2% (active)
21,COCCNC(=O)c1ccccc1-c1nc(-c2ccccc2Cl)no1,83.9% (active)
22,CCc1nc2ccccc2n(CCOCCOCCn2c(=O)c(CC)nc3ccccc32)c1=O,24.5%
23,O=C(Cn1cc2c(n1)CCCCC2)NCCN1CCOCC1,-11.3%
24,CCOC(=O)C1CCN(C(=O)CSc2cc(=O)n(C)c3ccccc23)CC1,18.3%

row,SMILES,inhibition
1,COc1ccccc1N1CCN(C(=O)c2c(-c3c(Cl)cccc3Cl)noc2C)CC1,88% (active)
2,Cc1ccc(NC(=O)CCN2CCc3ccccc3C2)cc1,11.4%
3,Cc1oc(-c2ccccc2F)nc1CS(=O)(=O)CC(=O)NCCCN(C)C1CCCCC1,-10.6%
4,Cc1ccc(-c2noc(CSc3nnc(-c4ccccc4)n3C)n2)cc1,88.3% (active)
5,CCc1ccccc1NC(=O)CSc1nnc([C@@H](NC(=O)OC(C)(C)C)C(C)CC)o1 (some centres undefined),66.7% (active)
6,CCn1cc(C(=O)N/N=C(/C)c2ccc(F)cc2)c(=O)c2cc(F)c(N3CCCC3)cc21,5.7%
7,O=C(CN1C(=O)NC2(CCCCC2)C1=O)NCCC1=CCCCC1,-1.7%
8,Cc1nc(Cl)c2oc3ccccc3c2n1,9%
9,COc1ccc2[nH]c3c(=O)n(Cc4ccco4)cnc3c2c1,26%
10,Cc1cccc(C)c1NC(=O)CCS(=O)(=O)c1cccc2nsnc12,-1%
11,CCOc1ccc2nc(N3CCCN(C(=O)Nc4ccccc4C)CC3)c(C#N)cc2c1,98.1% (active)
12,O=C(CCN1C(=O)C2C3C=CC(C3)C2C1=O)Nc1ccccc1F (centres undefined),-2.2%
13,CSc1ccccc1-c1nnc(-c2ccc(Cl)cc2)o1,-19.4%
14,COc1ccc(CCN=C2SCC(=O)N2C)cc1OC,15.5%
15,Cc1cc(NC(=O)CN2CCCC(C)C2)n(-c2nc3ccccc3s2)n1 (centres undefined),22.2%
16,Cc1cccc(-n2c(N)c(C(=O)N3CCN(C)CC3)sc2=S)c1,19.9%
17,COc1ccc(CCNc2ncnc3nc[nH]c23)cc1OC,8.9%
18,CCCCn1nnnc1NCc1cc(OC)c(OC)c(OC)c1,45.3%
19,Cc1cc(-c2ccccc2)nc(N2CCC(C(=O)NC34CC5CC(CC(C5)C3)C4)CC2)n1,11.4%
20,Cc1cccc(-c2noc(-c3ccc(F)cc3)n2)c1,8.5%
21,Cc1cc(C)cc(N(CC(=O)N2CC=C(c3ccccc3)CC2)S(=O)(=O)c2c(C)noc2C)c1,90.8% (active)
22,Cc1cc(C)c2c(c1)cc(C)c1nnc(SCC(=O)Nc3cc(C)on3)n12,10.5%
23,CC(Sc1nnc(Cc2ccc([N+](=O)[O-])cc2)o1)C(N)=O (centres undefined),-1.5%
24,CC1Cc2ccccc2N1C(=O)CSc1nnc(-c2ccc(S(=O)(=O)N3CCCCC3)cc2)o1 (centres undefined),31.7%

row,SMILES,inhibition
1,COc1ccc(S(=O)(=O)Nc2c(C)n(C)n(-c3ccccc3)c2=O)cc1,-4.2%
2,CCS(=O)(=O)Nc1cc(C(=O)OC)ccc1C(=O)OC,37.5%
3,COc1ccccc1NC1=NC2(CCCC2)N=C(N)N1,-4%
4,O=S(=O)(/C=C/c1ccccc1)NCCc1ccccn1,-35.1%
5,Cc1nnc(SCC(N)=O)n1CC1CCCO1 (centres undefined),0.5%
6,CCCCN(CC)CCNC(=O)c1[nH]c(C)c(C(C)=O)c1C,-14.6%
7,CCc1nnc(NC(=O)CCC(=O)O)s1,-9.1%
8,Cc1ccc(CNC(=O)CCNC(=O)Cn2ccc3ccccc3c2=O)cc1,-18.8%
9,CCn1c(=N)n(CC(=O)c2cccc(OC)c2)c2ccccc21,-13.2%
10,Cc1ccc(OC(=O)c2ccccc2C(=O)OCC(F)(F)C(F)F)cc1,84.1% (active)
11,O=C(CN1CCN(c2ccccn2)CC1)NC1CCCCC1,23.5%
12,OCCNCCCCOc1ccccc1F,-0.4%
13,Cn1ncc(Br)c1C(=O)NCc1cccs1,1.5%
14,O=C(CN1CCN(c2ccccc2F)CC1)c1ccc2c(c1)OCO2,74.2% (active)
15,CCCn1c(SCC(=O)N2CCc3ccccc32)nnc1-c1ccncc1,45.9%
16,CCCc1nc2sc3c(c2c(=O)n1NC(=O)CCCl)CCCC3,85% (active)
17,CCCN1CCN(C(=O)Cn2ncc3ccccc32)CC1,1%
18,Cn1c(=O)c2c(nc(SCCNS(=O)(=O)c3ccccc3)n2C)n(C)c1=O,42.7%
19,Cc1nc2ccc(S(=O)(=O)NCC(=O)NCCN3CCCCC3C)cc2s1 (centres undefined),8.5%
20,COCCn1c(SCc2nc3cc(OC)c(OC)cc3c(=O)[nH]2)nnc1-c1ccncc1,-18.5%
21,CS(=O)(=O)N(CC(=O)NCc1ccco1)c1ccc2c(c1)OCO2,2.2%
22,COc1ccc(CCn2nnnc2C(c2ccccc2)N2CCN(C)CC2)cc1OC (centres undefined),-6%
23,CCOCCCNC(=O)C(NC(=O)CNC(=O)c1ccccc1)c1ccc(C)cc1 (centres undefined),-22.9%
24,Cn1nnc2cc(C(=O)NCCC3=CCCCC3)ccc21,-22.1%

row,SMILES,inhibition
1,Cn1c(CNc2nc(-c3ccccc3)cs2)nnc1SCC(=O)c1ccccc1,65.7% (active)
2,CCOC(=O)CN(C)Cc1c[nH]c2ccccc12,1.3%
3,O=C(CSc1nnc(-c2ccccn2)n1-c1ccccc1)Nc1ccc2c(c1)OCO2,2.8%
4,N#C/C(=C(/O)COc1cccc2ccccc12)c1nc2ccccc2[nH]1,-6.1%
5,CCCCn1c(CCCNC(=O)CC)nc2ccccc21,-16.5%
6,Cc1ccc(-c2noc(CC(c3ccccc3)c3ccccc3)n2)cc1,55.2% (active)
7,Cc1ccc(-n2c(C)cc(/C=C(\C#N)C(=O)NCC3CCCO3)c2C)cc1 (centres undefined),13.8%
8,CCC(c1nnnn1Cc1ccco1)N(CCc1ccccc1)Cc1cc2ccc(OC)cc2[nH]c1=O (centres undefined),91.9% (active)
9,Cc1ccc(N2C(=O)CC(Sc3ncn[nH]3)C2=O)cc1 (centres undefined),-1.5%
10,COc1ccc(NC(=O)C2CCCN(S(=O)(=O)c3cccc4cccnc34)C2)cc1 (centres undefined),-49.2%
11,CC(=O)N1C(=O)C2(Nc3ccccc3N2)c2ccccc21,4.4%
12,CS(=O)(=O)c1ccc2nc(NC(=O)C3CCCCC3)sc2c1,7.3%
13,Cc1ccccc1NC(=O)NCc1ccco1,-34.3%
14,CCCS(=O)(=O)N1CCCC(C(=O)NCCN2CCCCC2C)C1 (centres undefined),-5.4%
15,CC1(C)CC(=O)C2=C(C1)N=C1SCCC(=O)N1C2c1ccc(C(F)(F)F)cc1 (centres undefined),-19.2%
16,COC(=O)COc1ccc(S(=O)(=O)Nc2ccc(NC(C)=O)cc2)cc1,61.2% (active)
17,CC1(C)NC(=O)N(CCOc2cccc(Oc3ccccc3)c2)C1=O,62.5% (active)
18,COc1ccccc1NC(=O)[C@H](COCc1ccccc1)NC(=O)OC(C)(C)C,51.7% (active)
19,O=C(CCN1C(=O)COc2ccccc21)NCCCN1CCN(c2ccc(F)cc2)CC1,3.9%
20,CN1CCN(CC(=O)Nc2sc3c(c2C#N)CCC(C(C)(C)C)C3)CC1 (centres undefined),33.8%
21,O=C(Cn1nnc(-c2ccc3c(c2)OCO3)n1)NCc1ccco1,16.6%
22,COc1cc(OC)cc(C(=O)NCCSCc2ccco2)c1,-1.5%
